Bioassay records: PubChem BioAssay, National Center for Advancing Translational Sciences (NCATS)
FEN1 inhibitor: qHTS Assay for the Inhibitors of Human Flap endonuclease 1 (FEN1) | P39748 | Recombinant FEN1 flap cleavage, fluorescence, 15 min | Potency, µM (highest dose often 114 µM), hits mostly inhibitors | 0.35% of 390,000 active | AID 588795, 2011; note: nearly all actives have a fitted effect of over 65% in size
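Steps: FEN1 (10 nM) dispensed; compound added by pin tool; 15 min at room temperature; substrate added to 50 nM final; reads at 0 min and 15 min; data normalized and fitted (four-parameter Hill).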
POLH inh: qHTS for Inhibitors of Polymerase Eta; 1.2% of 390,000 active; DNA polymerase eta (Homo sapiens), Q9Y253; Potency, µM (top dose mostly 114 µM), actives largely listed as inhibitors; recombinant Pol eta, fluorescent DNA replication assay
Target sequence (Q9Y253 whole entry, looked up): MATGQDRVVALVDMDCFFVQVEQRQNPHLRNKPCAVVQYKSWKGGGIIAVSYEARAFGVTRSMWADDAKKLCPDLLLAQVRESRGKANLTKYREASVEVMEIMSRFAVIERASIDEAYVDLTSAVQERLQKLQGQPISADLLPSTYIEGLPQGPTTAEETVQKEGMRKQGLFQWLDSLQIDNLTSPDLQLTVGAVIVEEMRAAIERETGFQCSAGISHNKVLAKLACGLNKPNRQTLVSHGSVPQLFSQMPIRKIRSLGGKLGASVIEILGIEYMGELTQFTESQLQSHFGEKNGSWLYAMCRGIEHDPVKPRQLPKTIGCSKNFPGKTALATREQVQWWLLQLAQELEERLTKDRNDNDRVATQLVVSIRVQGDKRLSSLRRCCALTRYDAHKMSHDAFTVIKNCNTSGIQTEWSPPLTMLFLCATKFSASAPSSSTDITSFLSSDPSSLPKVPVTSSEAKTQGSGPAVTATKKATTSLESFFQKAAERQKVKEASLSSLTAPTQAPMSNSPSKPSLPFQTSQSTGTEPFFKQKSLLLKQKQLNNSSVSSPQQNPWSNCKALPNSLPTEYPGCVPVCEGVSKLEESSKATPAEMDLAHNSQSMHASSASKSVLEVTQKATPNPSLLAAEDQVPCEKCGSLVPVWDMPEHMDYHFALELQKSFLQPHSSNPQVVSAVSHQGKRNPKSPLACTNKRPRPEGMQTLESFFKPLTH
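Pol eta (10 nM) was preincubated with compounds for 15 min at room temperature, after which fluorescent replication substrate (50 nM final) was added to start the reaction. Fluorescence was read kinetically at 0 and 10 min.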
Pol kappa inh: qHTS for Inhibitors of Polymerase Kappa; DNA polymerase kappa (Homo sapiens), Q9UBT6; 0.53% of 400,000 active; Potency, µM (doses to about 107 µM), hits mostly inhibitors; AID 588579, 2011; purified Pol kappa, fluorescent DNA synthesis assay, 10 min
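Here, compound and 10 nM enzyme are combined for 15 min at room temperature; adding 50 nM substrate (final) starts DNA synthesis, tracked by fluorescence at 0 and 10 min against buffer-only wells.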
POLI inh: qHTS for Inhibitors of Polymerase Iota. DNA polymerase iota (Homo sapiens), Q9UNA4. Pol iota fluorescent replication assay, 10 min. Potency, µM (series often up to 115 µM), actives largely listed as inhibitors. 1% of 390,000 active. AID 588590, 2011
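Fluorescent replication assay read twice, at 0 min and 10 min after adding 50 nM (final) substrate. Enzyme (10 nM) and compounds were first incubated 15 min at room temperature; enzyme-free buffer wells were negative controls.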
Pol beta inh: qHTS Assay for Inhibitors of DNA Polymerase Beta; Pol beta primer extension/strand displacement, fluorescence kinetic; Potency, µM (top dose mostly 114 µM), actives largely listed as inhibitors; 1.3% of 340,000 active; AID 485314, 2010
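10 nM enzyme + cpd, 15 min RT; start with substrate 50 nM final; read 0 min and after 10 min RT. Corrected, normalized data; 4-parameter Hill curve fit.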
WRN helicase inh: qHTS for Inhibitors of WRN Helicase | Bifunctional 3'-5' exonuclease/ATP-dependent helicase WRN (Homo sapiens), Q14191 | WRN helicase unwinding, fluorescent forked duplex, kinetic | 0.46% of 360,000 active | Potency, µM (titrated, usually from 114 µM), actives largely listed as inhibitors | AID 651768, 2012; note: nearly all actives have a fitted effect of over 55% in size
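WRN at 20 nM final was preincubated with compound for 15 min at room temperature; reaction started with 100 nM forked duplex oligonucleotide carrying fluorophore and quencher plus 2 mM ATP (final). Unwinding followed kinetically by red fluorescence (ex 525/em 598 nm).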
PGK validate: qHTS for inhibitors of Phosphogylcerate Kinase: Hit Validation Screen. shares compounds with Pol kappa inh. TbPGK coupled GAPDH assay, Kinase-Glo luminescence. Potency, µM (titrated, usually from 57.5 µM), most hits filed as inhibitors. 79% of 500 active. AID 686980, 2013; note: nearly all actives have a fitted effect of over 65% in size
POLI cherry-pick: qHTS for Inhibitors of Polymerase Iota: Confirmatory Assay for Cherry-picked Compounds | shares compounds with Pol kappa inh | Pol iota primer extension, TAMRA/BHQ fluorescence | Potency, µM, usual class: inhibitors | 77% of 1,500 active
Of the large screens only hits and unclear results are named; the others gave an inactive call (follow-up assays come after a bar, where shown). Shown are actives, neighbours in structure and some others; about 2.4% of the full set was active somewhere. Calls come from the whole dose curve; as a rule, active = well fitted curve in the direction sought with a large enough effect; inconclusive = small, poorly fitted or top-dose-only effect, or another doubt; inactive = no such curve, though single readings can be large; an effect the other way counts as inactive or inconclusive.

Cc1nc2c(C(=O)NCCC(C)C)cnn2c(C)c1Cc1c(F)cccc1Cl	none (no result: WRN helicase inh)
C/C(=N/NC(=O)c1cc(O)c(O)c(O)c1)c1ccc([N+](=O)[O-])cc1	FEN1 inhibitor inconclusive, POLH inh 14µM, Pol kappa inh 13µM, POLI inh inconclusive, Pol beta inh 1.8µM, WRN helicase inh inconclusive | PGK validate inconclusive
Cc1ccc(-c2cc(C(=O)N/N=C/c3ccccc3O)n[nH]2)o1	none
COc1ccc(C(=O)N2CC(=O)Nc3ccc(F)cc3C2c2ccc(F)cc2)c(OC)c1 (stereo not drawn)	none (no result: WRN helicase inh)
Cc1nnc(SCC(=O)Nc2nc(-c3ccccc3)cs2)n1N	none
COc1ccc(-c2ccc3oc(-c4ccc(OC)cc4)c(C#CCCO)c3c2)cc1	POLH inh 45µM, POLI inh 35µM (no result: Pol beta inh) | POLI cherry-pick 38
CC[C@H](C)[C@H](NC(=O)CNC(=O)[C@H](C)NC(=O)[C@H](C)N)C(=O)NCC(=O)N[C@H](C(=O)N[C@@H](CC(C)C)C(=O)N[C@H](C(=O)N[C@H](C(=O)O)C(C)C)[C@@H](C)O)[C@@H](C)CC	none (no result: FEN1 inhibitor, POLH inh, POLI inh, Pol beta inh, WRN helicase inh)
COc1cc(SC)ccc1C(=O)NNC(=O)c1cc(C)oc1C	none (no result: Pol beta inh) | PGK validate 13µM
O=C(CCc1ccc(S(=O)(=O)N2CCOCC2)cc1)N/N=C/c1ccc(O)c(O)c1O	FEN1 inhibitor inconclusive, POLH inh inconclusive, Pol kappa inh 8.9µM, POLI inh 2.8µM, Pol beta inh 13µM, WRN helicase inh 79µM | POLI cherry-pick inconclusive
COc1cc(SC)ccc1C(=O)Nc1nc2ccccc2[nH]1	none | PGK validate 3.3µM
O=C1c2ccccc2NC(c2ccccc2OCc2ccccc2)N1Cc1ccco1 (stereo not drawn)	FEN1 inhibitor inconclusive (no result: POLH inh, Pol beta inh, WRN helicase inh)
CCOC(=O)C(=O)Cc1cccnn1	POLH inh 2.8µM, Pol kappa inh inconclusive, POLI inh inconclusive, WRN helicase inh 50µM (no result: Pol beta inh) | PGK validate 13µM
Cc1ccc2nc(-c3ccccc3)cn2c1	none | PGK validate 12µM
Cc1cccc(C)c1NC(=O)CN(C)C(=O)c1cccc(-n2cccc2)c1	POLH inh 10µM, Pol kappa inh inconclusive, POLI inh 8.9µM, WRN helicase inh 71µM (no result: Pol beta inh) | POLI cherry-pick inconclusive
COC(=O)C1=C[C@@H](C(=O)OC)[C@@H]2C3=C(C(=O)C2(C)C)[C@H](C)n2c(=O)n(C)c(=O)n2[C@@H]3C1	Pol kappa inh inconclusive, POLI inh inconclusive (no result: POLH inh, Pol beta inh, WRN helicase inh)
Cc1ccc(-c2cc(C(=O)Nc3ccc(S(=O)(=O)N4CC(C)OC(C)C4)cc3)[nH]n2)c(O)c1 (stereo not drawn)	FEN1 inhibitor inconclusive, Pol kappa inh inconclusive, POLI inh 40µM, Pol beta inh 18µM, WRN helicase inh inconclusive | POLI cherry-pick 75
O=C(Nc1ccc(SC(F)F)cc1)c1cc(-c2ccc3c(c2)OCCO3)on1	none (no result: WRN helicase inh)
CCOC(=O)c1cccc(-n2nnc3c(sc4nc(C)c(Br)c(C)c43)c2=O)c1	none (no result: WRN helicase inh)
O=C(O)Cc1ccc(NC(=O)COc2ccc3ccccc3c2)cc1	none
Cc1cc(C)c2cc3c(N)c(C(=O)Nc4c(C)[nH]c(=O)[nH]c4=O)sc3nc2c1	FEN1 inhibitor inconclusive, POLH inh 45µM, POLI inh inconclusive, Pol beta inh inconclusive, WRN helicase inh inconclusive | POLI cherry-pick inconclusive
Cc1ccc(CNC(=O)c2cccn2-c2nnc(N3CCCCC3)s2)cc1	none (no result: WRN helicase inh)
CCCCn1c(N)c(N(CC(C)C)C(=O)c2cc(=O)[nH]c3ccccc23)c(=O)[nH]c1=O	none (no result: Pol beta inh)
C[n+]1c(/C=C/c2ccc(F)cc2)ccc2ccccc21	FEN1 inhibitor inconclusive (no result: POLH inh, Pol beta inh, WRN helicase inh)
CN(C)c1ccc(Nc2nc(N)c3ccccc3n2)cc1	none | PGK validate 13µM
COc1ccc(/C=C2\SC(=Nc3ccccc3)NC2=O)cc1	none (no result: FEN1 inhibitor, POLH inh, Pol kappa inh, POLI inh, WRN helicase inh)
COc1ccccc1C(=O)Nc1nc2ccccc2[nH]1	none | PGK validate 5.8µM
